Most compounds without a hit are left out; they make up all but 13% or so of the library.
RAM network inh – inhibitors of the yeast RAM network; S. cerevisiae dse1pr::URA3 reporter, 5-FOA growth OD615, 2 d; analog-sensitive cbk1-as2 kinase mutant strain; 1.8% of 190,000 active; AID 868; inhibition, % at 50 µM;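 active = inhibition above a set limit, 3 SD over mean compound inhibition, cut at about 8.4% in these data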;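 note: 0% = DMSO-only wells with no growth and 100% = 10 µM 1-NA-PP1 full growth; inhibition rescues growth on 5-FOA so higher OD means more RAM inhibition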
L major viab – inhibitors of Leishmania major promastigote growth. inhibition, % at 10 µM. AID 1063. 9% of 200,000 active. Leishmania major promastigotes, resazurin fluorescence viability; in the data active = inhibition above about 50%;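 note: promastigotes grown with compound for 44 hours at 28 °C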
CHOP inhibitor – blocks CHOP induction under ER stress | 3.8% of 220,000 active | inhibition, % at 10 µM | CHO-K1 CHOP-promoter luciferase, tunicamycin-induced, 15-18 h;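 active = compounds that reduced the stress-induced luciferase reporter signal by more than about 70% of percent inhibition, limit read from the data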;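 note: 0% = tunicamycin plus vehicle and 100% = wells without tunicamycin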
WT yeast gro inh – growth inhibition of WT yeast, mitochondrial fusion screen | mitochondrial fusion phenotypic screen, WT strain | inhibition, % at 10 µM | 2.1% of 190,000 active; in the data active = inhibition above about 58%; tested in S. cerevisiae
An asterisk follows results filed as active; nt = no result given.

SMILES	RAM network inh	L major viab	CHOP inhibitor	WT yeast gro inh
Cc1cc(C)cc(NS(=O)(=O)c2cnc(Cl)c(Cl)c2)c1	-1	82*	38	5
Cc1nn2c(-c3ccccc3)ccnc2c1-c1ccccc1	1	-4	67	7
COc1ccc(OCC(=O)Nc2cccc(-c3nc4ccccc4o3)c2)cc1	7	0	75*	2
O=C1CCCC2=C1C(c1ccc(O)c(Br)c1)C1=C(CCCC1=O)N2c1ccccc1	1	44	26	3
COc1cc2c(cc1OC)C(C1C(=O)CC(C)CC1=O)N(C(=O)CCl)CC2 (stereo unspecified)	1	0	-7	11
Fc1ccc(C(c2nnnn2C2CCCC2)N2CCN(Cc3ccccc3)CC2)cc1 (stereo unspecified)	0	36	40	-16
CSCCC(NC(=O)COc1cccc2ccccc12)C(=O)O (stereo unspecified)	nt	nt	0	nt
O=[N+]([O-])c1c(NCCCO)cc(SCc2ccco2)c2nonc12	2	15	19	-3
CN1Cc2cccc3c2C(Cc2ccccc2S3)C1 (stereo unspecified)	1	57*	-10	1
Cc1ccc(N2C(=O)CC(NNc3nc4ccccc4s3)C2=O)cc1C (stereo unspecified)	4	56*	7	5
CN1CCN(c2ccc([N+](=O)[O-])cc2/C=N/NC(=O)c2ccc(F)cc2)CC1	1	11	22	24
O=C(COC(=O)Cc1ccccc1F)Nc1ccc(F)cc1F	0	-1	-1	-4
COc1cccc(C(=O)Nc2nc(-c3ccccc3)c(-c3ccccc3)o2)c1	4	6	1	74*
O=C(C(Cc1ccc(Cl)cc1)NS(=O)(=O)c1ccccc1)N1CC[C@@]2(O)CCCC[C@H]2C1 (stereo partly specified)	-1	51*	54	16
COc1ccc(/C=N/NC(=O)c2nn(-c3ccc(Cl)cc3)c(=O)c3c(N)scc23)cc1	5	69*	10	44
FC(F)(F)c1ccc(NC(=S)NC2CCCCC2)cc1	2	9	88*	51
CC1Cc2ccccc2N1C(=O)COC(=O)c1ccc(Cl)nc1 (stereo unspecified)	0	-3	-2	7
CCOc1ccccc1NC1c2ccccc2C(=O)N1Cc1ccco1 (stereo unspecified)	0	10	28	8
CCCCS/C(=C(/C#N)C(N)=O)c1cc2c([nH]1)CCCC2	0	51*	35	-22
OC(COc1ccc2c(c1)OCO2)CN1CCN(c2ccc(F)cc2)CC1 (stereo unspecified)	1	53*	12	4
CCOc1ccc(S(=O)(=O)N2CCN(c3ccc(C)cc3C)CC2)cc1	4	-6	51	51
CCOC(=O)c1c(CC(C)C)csc1NC(C)=O	-2	-2	56	3
CC(=O)Nc1ccc(N2C(=O)c3ccc(C(=O)Nc4nnc(SCc5ccc(F)cc5)s4)cc3C2=O)cc1	3	10	6	10
COCCNC(=S)NN=C1CCCCC1	0	-4	2	-9
COc1ccccc1N(CCN1C(=O)c2cccc3cccc(c23)C1=O)C(=O)c1ccncc1	-1	2	7	10
SMILES	RAM network inh	L major viab	CHOP inhibitor	WT yeast gro inh
COc1ccc(OCCNc2cc(N3CCCCC3)ccc2[N+](=O)[O-])cc1	11*	6	18	8
C#CCCOC(=O)N1C2=NC(C(=O)OC)=C(C(=O)OC)[C@@H]3N(CC=C)c4ccccc4[C@]23C[C@H]1C(=O)OC	nt	nt	8	nt
C/C(=N\Nc1ccc2nncn2n1)c1ccc(Br)s1	nt	nt	3	nt
N#CC1=C(N)OC2=C(CC/C2=C\c2ccccc2)C1c1ccccc1 (stereo unspecified)	3	101*	58	5
CCc1nc2ccccc2n1Cc1ccccc1F	1	13	1	-5
Cc1c(O)ccc2c(CN3CCN(C/C=C/c4ccccc4)CC3)cc(=O)oc12	nt	nt	28	nt
CCOc1nc(C)cc(C)c1S(=O)(=O)c1ccc(Cl)cc1	8.7*	13	40	-8
O=c1c(-c2ccnn2-c2cccc(Cl)c2)cnc2n1CCS2	1	6	-2	-5
Cn1c(=O)c2c(ncn2CCC(=O)N/N=C/c2cccnc2)n(C)c1=O	nt	nt	9	nt
COc1ccc(N=C2SC(CC(=O)Nc3ccccc3)C(=O)N2CCN2CCOCC2)cc1 (stereo unspecified)	3	56*	-2	2
Cc1ccc(/C=C2\SC(N3CCCC3)=NC2=O)cc1	1	8	15	-2
NC(=O)Cc1cn(-c2ncc(C(F)(F)F)cc2Cl)c2ccccc12	0	1	8	0
Cc1sc(NC(=O)Cn2[nH]c(=O)c3ccccc3c2=O)nc1-c1ccccc1	4	8	88*	21
O=C1CCCC(=O)N1c1ccc(N2CCOCC2)c([N+](=O)[O-])c1	-1	0	-17	6
S=C(NCCc1ccccc1)N1CCN(C23CC4CC(CC(C4)C2)C3)CC1	-1	28	-4	19
O=C(Nc1ccccc1C(F)(F)F)c1cc(S(=O)(=O)N2CCC3(CC2)OCCO3)ccc1F	3	3	22	-19
O=C1C(Cl)=C(NCCN2CCCCC2)C(=O)c2ccccc21	2	99*	-43	4
CCCCNC(=O)CSc1nc2ccsc2c(=O)n1C1CCN(C(=O)OCC)CC1	0	87*	-9	-26
O=C(N/N=C1\CCS(=O)(=O)c2ccc(F)cc21)c1ccc(O)cc1	nt	nt	-2	nt
O=C(NC(=S)Nc1nc(-c2ccc(Br)cc2)cs1)c1ccco1	6	-5	84*	-4
CCCOc1ccc(Cc2c(Cl)nc(SC)nc2N(C)C)cc1	1	8	48	64*
Cc1sc2nc(C(C)C)nc(SCC(=O)N3c4ccccc4CC3C)c2c1C (stereo unspecified)	4	94*	36	26
Cc1oc(-c2ccc(Cl)cc2)nc1CN1CCCC(C(=O)NCCCN2CCOCC2)C1 (stereo unspecified)	1	76*	19	-21
COc1ccc(-n2c(-c3ccc(Br)cc3)c[n+]3c2CCc2ccccc2-3)cc1	2	100*	35	35
CC1=NN(c2cccc(C(=O)O)c2)C(=O)/C1=C\C=C\c1ccco1	5	27	-27	10
SMILES	RAM network inh	L major viab	CHOP inhibitor	WT yeast gro inh
CC(=O)C1=C(C)NC(SCC(=O)c2cc(Cl)ccc2Cl)=C(C#N)C1c1ccco1 (stereo unspecified)	nt	39	nt	nt
CC(C)c1ccc2c(c1)C(c1ccc(N3CCOCC3)cc1)=NNC(c1cccs1)=N2	8	83*	15	40
COc1cc(/C=N/Nc2nc(Nc3ccc(C)cc3)nc(-n3nc(C)cc3C)n2)cc(OC)c1OC	3	100*	22	10
CC(Cc1cccs1)NC(=S)Nc1ccc(F)cc1 (stereo unspecified)	2	51*	23	15
c1ccc(OCCOCCN2CCN(C(c3ccccc3)c3ccccc3)CC2)cc1	0	21	73*	44
CC1CCc2sc3nc(NCc4ccco4)n4ncnc4c3c2C1 (stereo unspecified)	3	5	-9	82*

Assay outcomes: PubChem, several laboratories
